In the library only some 3.1% were active in any assay of this set; here they are far more common.
S16 F2sN tox: toxic to S16 Pmp22-F2sN Schwann cells; S16 Pmp22-F2sN Schwann cells viability, CellTiter-Glo, 24 h; Potency, µM (highest dose often 57.5 µM), hits mostly cytotoxic; 0.48% of 43,000 active; AID 1508642; also: nearly all actives have a fitted effect of over 65% in size
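Viability was measured by CellTiter-Glo luminescence (15 min, room temperature). This followed 24 h at 37 °C of compound exposure (23 nL pin transfer) in S16 Pmp22-F2sN Schwann cells, 500-1,000 per well.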
PMP22 txn: modulates PMP22 transcription in S16 Schwann cells. 2% of 43,000 active. Potency, µM (top dose mostly 57.5 µM), usual class: inhibitors. S16 Pmp22-F2sN Schwann cells, FLuc/NLuc coincidence luminescence, 24 h; active = clear falling dose curves in both reporters; inconclusive = both reporters move, but less clearly or upward; inactive = either reporter flat; the % is the NLuc reporter signal
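Reporter cells (S16 Pmp22-F2sN, 500–1,000 per well) exposed to compounds for 24 h, 37C, 5% CO2; lysis with FLuc read after 10 min, then Stop&Glo and NLuc read after 10 min.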
OvCa metastasis: inhibitors of ovarian cancer cell adhesion and invasion in omental model. Potency, µM (highest dose often 45.8 µM), actives largely listed as inhibitors. AID 1963576. 0.1% of 46,000 active. SKOV3ip1-GFP adhesion/invasion on 3D omental model, fluorescence; also: nearly all actives have a fitted effect of over 65% in size
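Adhesion/invasion was scored as fixed GFP-labeled SKOV3ip1 cell counts (488/509 nm), normalized to DMSO and tomatine controls. Cancer cells in serum-free medium, with four compound doses (0.36-46 umol/L), sat 2 hr at RT then 16 hr at 37 C on a 48 hr fibroblast/mesothelial/ECM culture.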
p53null 32C kill: kills p53 null cells at the permissive temperature. 0.62% of 55,000 active. H1299-neo p53 null cells, ATP luminescence, 24 h, 32C. AID 903. Potency, µM (top dose mostly 46.1 µM), actives largely listed as cytotoxic; also: nearly all actives have a fitted effect of over 55% in size
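H1299-neo, 600 cells/well; overnight 37C; cpd up to 46 uM, 24 h at 32C; ATPlite luminescence after 20 min RT; normalized to DMSO (0%) and tamoxifen 100 uM (100% kill); Hill-fit AC50.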
p53null 39C kill: selectivity test: cytotoxicity in p53 null cells, nonpermissive temperature. H1299 p53-null (neo) cells, 39C, ATPlite viability, 24 h. Potency, µM (series often up to 46.1 µM), hits mostly cytotoxic. 0.97% of 55,000 active. AID 904; also: nearly all actives have a fitted effect of over 50% in size
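H1299 lung cancer cells, p53-null (H1299-neo) or expressing p53 A138V (H1299-p53A138V), were plated overnight at 37C, then exposed to compounds at up to 46 uM for 24 hr at 39C. Viability was read by ATP-based luminescence.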
pS6 MEF inh: mTORC1 pathway inhibition measured by phospho-rpS6; Potency, µM (top dose mostly 38.3 µM), hits mostly inhibitors; 0.78% of 44,000 active; Tsc2-/- p53-/- MEF, phospho-rpS6 immunofluorescence/PI, 24 h; also: nearly all actives have a fitted effect of over 50% in size
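Plate MEFs (Tsc2-/-, p53-/-, empty vector) in DMEM/10% FBS; after 24 h add compound, incubate 24 h at 37 degree Celsius; fix in PFA/TX-100, block, stain phospho-rpS6 and 10 uM PI; scan at 488 nm; report % positive cells.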
NLuc saturating: NanoLuc enzyme inhibition artifact for PMP22 screen | Potency, µM (highest dose often 57.5 µM), most hits filed as inhibitors | shares compounds with PMP22 txn | Secreted NLuc enzyme (filtered S16 cell medium), Nano-Glo luminescence | 4% of 690 active
NLuc Km ctr: inhibits NanoLuc under Km conditions, PMP22 counter-screen; secreted NLuc enzyme, coelenterazine luminescence, Km conditions; shares compounds with PMP22 txn; 5% of 690 active; Potency, µM (highest dose often 57.5 µM), actives largely listed as inhibitors
FLuc ctr PMP22: inhibits firefly luciferase, PMP22 counter-screen | shares compounds with PMP22 txn | purified P. pyralis FLuc, luminescence, 10 min | Potency, µM (doses to about 57.5 µM), usual class: inhibitors | 690 tested, under 10 active | AID 1508640
Target sequence (P08659 whole entry, looked up): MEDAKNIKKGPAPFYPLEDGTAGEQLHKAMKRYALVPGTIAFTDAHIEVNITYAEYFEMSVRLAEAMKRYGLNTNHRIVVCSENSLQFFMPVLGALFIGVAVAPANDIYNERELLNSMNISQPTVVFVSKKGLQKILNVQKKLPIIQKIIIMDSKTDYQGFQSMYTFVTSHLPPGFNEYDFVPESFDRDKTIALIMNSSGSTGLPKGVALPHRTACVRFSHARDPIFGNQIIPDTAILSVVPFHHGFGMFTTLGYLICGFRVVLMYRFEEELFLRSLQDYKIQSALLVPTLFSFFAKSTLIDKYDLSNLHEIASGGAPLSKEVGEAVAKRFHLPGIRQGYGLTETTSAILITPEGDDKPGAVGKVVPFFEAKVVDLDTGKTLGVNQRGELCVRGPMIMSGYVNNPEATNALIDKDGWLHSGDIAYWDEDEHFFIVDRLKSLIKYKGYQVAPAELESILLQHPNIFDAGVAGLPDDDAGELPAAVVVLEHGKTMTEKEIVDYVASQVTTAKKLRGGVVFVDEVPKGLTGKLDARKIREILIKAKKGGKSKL
S16 F2sN tox cnf: confirmation of cytotoxicity in S16 Pmp22-F2sN Schwann cells (luciferase reporters placed in the Pmp22 gene); shares compounds with PMP22 txn; S16 Schwann cells viability, CellTiter-Glo ATP luminescence, 24 h; Potency, µM (titrated, usually from 57.5 µM), actives largely listed as cytotoxic; 7% of 690 active; AID 1508641
PMP22 txn cnf: confirmation of modulators of PMP22 gene transcription in S16 cells. shares compounds with PMP22 txn. S16 Schwann cells Pmp22-F2sN, dual luciferase, 24 h. Potency, µM (highest dose often 57.5 µM), hits mostly inhibitors. 22% of 690 active; active = clear falling dose curves in both reporters; inconclusive = both reporters move, but less clearly or upward; inactive = either reporter flat; the % is the FLuc reporter signal
Of the large screens only hits and unclear results are named; the others gave an inactive call (follow-up assays come after a bar, where shown). Unless noted, calls follow the shape of the dose curve; as a rule, active = well fitted curve in the direction sought with a large enough effect; inconclusive = small, poorly fitted or top-dose-only effect, or another doubt; inactive = no such curve, though single readings can be large; an effect the other way counts as inactive or inconclusive.

O=C(CSc1nc2c([nH]c3ccccc32)c(=O)n1-c1ccccc1)c1ccccc1	none
COc1ccc(N(C(=O)c2cc(OC)c(OC)c(OC)c2)S(=O)(=O)c2ccc(C)cc2)cc1	S16 F2sN tox inconclusive, PMP22 txn 19µM | NLuc saturating inactive | NLuc Km ctr inactive | FLuc ctr PMP22 inactive | S16 F2sN tox cnf inactive | PMP22 txn cnf inactive
O=C(Cn1c(=O)n(-c2ccc(Cl)cc2)c(=O)c2c3c(sc21)CCC3)c1ccc(F)cc1	none
O=C(Nc1cc(C(F)(F)F)cc(C(F)(F)F)c1)c1cc(Cl)ccc1O	none (no result: S16 F2sN tox, PMP22 txn, p53null 32C kill, p53null 39C kill, pS6 MEF inh)
CCOc1ccc(NC(=O)c2ccc3c(c2)CCN3S(=O)(=O)c2ccc(Cl)cc2)cc1	none
CCc1ccccc1NC(=O)CSc1ncc(S(=O)(=O)c2ccc(C(C)C)cc2)c(N)n1	PMP22 txn 17.9µM | NLuc saturating inconclusive | NLuc Km ctr inactive | FLuc ctr PMP22 inactive | S16 F2sN tox cnf inactive | PMP22 txn cnf inconclusive
COCCCn1c(=N)c(C(=O)NC2CCCC2)cc2c(=O)n3cc(C)ccc3nc21	none
CCOc1ccc(Nc2nc3c(S(=O)(=O)c4ccc(CC)cc4)nnn3c3ccc(Cl)cc23)cc1	PMP22 txn 7.9µM | NLuc saturating inactive | NLuc Km ctr inactive | FLuc ctr PMP22 inactive | S16 F2sN tox cnf inactive | PMP22 txn cnf inconclusive
O=C(COc1ccc(F)cc1)Nc1ccc2nc(SCC(=O)N3CCc4ccccc43)sc2c1	PMP22 txn 3µM | NLuc saturating inconclusive | NLuc Km ctr inactive | FLuc ctr PMP22 inactive | S16 F2sN tox cnf inactive | PMP22 txn cnf inconclusive
C[C@@H]1[C@H](C)CC[C@]2(C(=O)O)CC[C@]3(C)C(=CC[C@@H]4[C@@]5(C)CC[C@H](O)C(C)(C)[C@H]5CC[C@]43C)[C@@H]12	none (no result: S16 F2sN tox, PMP22 txn, p53null 32C kill, p53null 39C kill, pS6 MEF inh)
COc1cc(Cl)c(NS(=O)(=O)c2ccc(-c3coc(C)n3)cc2)c(OC)c1	PMP22 txn 13µM, pS6 MEF inh inconclusive | NLuc saturating inconclusive | NLuc Km ctr inconclusive | FLuc ctr PMP22 inactive | S16 F2sN tox cnf inconclusive | PMP22 txn cnf inactive
COCCCNC(=O)c1sc2nc3n(c(=O)c2c1C)CCC3	S16 F2sN tox inconclusive
NC[C@@H]1O[C@@H](O[C@H]2[C@@H](O)[C@H](O[C@@H]3[C@@H](O)[C@@H](N)C[C@H](N)[C@H]3O[C@H]3O[C@H](CN)[C@@H](O)[C@@H](O)[C@H]3N)O[C@H]2CO)[C@H](N)[C@@H](O)[C@@H]1O	none (no result: S16 F2sN tox, PMP22 txn, p53null 32C kill, p53null 39C kill, pS6 MEF inh)
N#C/C(=C/c1ccc(Cl)cc1Cl)c1nc2ccccc2c(=O)[nH]1	none
Cc1ccc(NC(=O)CSc2ncc3c(n2)-c2ccccc2N(C)S3(=O)=O)c(Cl)c1	PMP22 txn 6.45µM | NLuc saturating inconclusive | NLuc Km ctr inactive | FLuc ctr PMP22 inactive | S16 F2sN tox cnf inactive | PMP22 txn cnf inconclusive
O=C(NC[C@H](O)CO)c1ccncc1Nc1ccc(I)cc1F	none (no result: S16 F2sN tox, PMP22 txn, p53null 32C kill, p53null 39C kill, pS6 MEF inh)

From PubChem BioAssay
